Experimental data reported in PMC11006913.
Where a chain is given by its changes, count along the chain named.

Tests used:
Test in all cases: PBM; 200 nM protein, PBS
Details in all cases: dsDNA, one strand shown
HOXA4 [1] = molecular target: HOXA4 (Homo sapiens, UniProt Q00056 201-287, W262R)
HOXA4 [2] = molecular target: HOXA4 (Homo sapiens, UniProt Q00056 201-287, R217L)
HOXA4 [3] = molecular target: HOXA4 (Homo sapiens, UniProt Q00056 201-287)
HOXA4 [4] = molecular target: HOXA4 (Homo sapiens, UniProt Q00056 201-287, W262F)
MSX2 [5] = molecular target: MSX2 (Homo sapiens, UniProt P35548 130-214, R199I)
NKX2-6 [6] = molecular target: T1, NKX2-6 (Homo sapiens, UniProt A6NCS4 118-204)
T1 sequence: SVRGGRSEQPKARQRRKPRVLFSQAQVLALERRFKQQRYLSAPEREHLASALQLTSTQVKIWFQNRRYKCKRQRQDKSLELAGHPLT

MSX2 [7] = molecular target: MSX2 (Homo sapiens, UniProt P35548 130-214)
NKX2-6 [8] = molecular target: T2, NKX2-6 (Homo sapiens, UniProt A6NCS4 118-204, F151L)
T2 sequence: T1 sequence with F34L

MSX2 [9] = molecular target: MSX2 (Homo sapiens, UniProt P35548 130-214, F161Y)
ALX3 [10] = molecular target: ALX3 (Homo sapiens, UniProt O95076 139-225, N203Q)
ALX3 [11] = molecular target: ALX3 (Homo sapiens, UniProt O95076 139-225)
ALX3 [12] = molecular target: ALX3 (Homo sapiens, UniProt O95076 139-225, L168Q)
ALX3 [13] = molecular target: ALX3 (Homo sapiens, UniProt O95076 139-225, L168V)
ALX3 [14] = molecular target: ALX3 (Homo sapiens, UniProt O95076 139-225, N203S)
HOXB6 [15] = molecular target: HOXB6 (Homo sapiens, UniProt P17509 132-218, K202E)
HOXB6 [16] = molecular target: HOXB6 (Homo sapiens, UniProt P17509 132-218)
PROP1 [17] = molecular target: PROP1 (Homo sapiens, UniProt O75360 56-141)
PROP1 [18] = molecular target: PROP1 (Homo sapiens, UniProt O75360 56-141, R99H)
PROP1 [19] = molecular target: PROP1 (Homo sapiens, UniProt O75360 56-141, F88S)
HOXD13 [20] = molecular target: HOXD13 (Homo sapiens, UniProt P35453 263-343, T313R)
HOXD13 [21] = molecular target: HOXD13 (Homo sapiens, UniProt P35453 263-343)
HOXD13 [22] = molecular target: HOXD13 (Homo sapiens, UniProt P35453 263-343, T313A)
Chain of HOXD13 (Homo sapiens, UniProt P35453 263-343, T313A) (P35453 263-343 T313A): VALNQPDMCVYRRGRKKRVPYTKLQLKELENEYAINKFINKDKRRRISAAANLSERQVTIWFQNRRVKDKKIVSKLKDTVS

Chain of ALX3 (Homo sapiens, UniProt O95076 139-225) (O95076 139-225): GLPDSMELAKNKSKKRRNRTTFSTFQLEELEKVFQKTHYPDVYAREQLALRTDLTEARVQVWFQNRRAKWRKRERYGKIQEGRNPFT
Chain of ALX3 (Homo sapiens, UniProt O95076 139-225, L168Q) (O95076 139-225 L168Q): as the sequence (O95076 139-225) above, with L30Q counted along it
Chain of ALX3 (Homo sapiens, UniProt O95076 139-225, N203Q) (O95076 139-225 N203Q): as the sequence (O95076 139-225) above, with N65Q counted along it
Chain of HOXA4 (Homo sapiens, UniProt Q00056 201-287, W262F) (Q00056 201-287 W262F): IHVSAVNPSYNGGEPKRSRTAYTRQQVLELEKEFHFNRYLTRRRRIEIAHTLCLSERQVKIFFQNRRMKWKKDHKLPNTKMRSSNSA
Chain of ALX3 (Homo sapiens, UniProt O95076 139-225, L168V) (O95076 139-225 L168V): as the sequence (O95076 139-225) above, with L30V counted along it
Chain of HOXA4 (Homo sapiens, UniProt Q00056 201-287, R217L) (Q00056 201-287 R217L): as the sequence (Q00056 201-287 W262F) above, with R17L, F62W counted along it
Chain of ALX3 (Homo sapiens, UniProt O95076 139-225, N203S) (O95076 139-225 N203S): as the sequence (O95076 139-225) above, with N65S counted along it
Chain of HOXA4 (Homo sapiens, UniProt Q00056 201-287) (Q00056 201-287): as the sequence (Q00056 201-287 W262F) above, with F62W counted along it
Chain of HOXA4 (Homo sapiens, UniProt Q00056 201-287, W262R) (Q00056 201-287 W262R): as the sequence (Q00056 201-287 W262F) above, with F62R counted along it
Chain of PROP1 (Homo sapiens, UniProt O75360 56-141, F88S) (O75360 56-141 F88S): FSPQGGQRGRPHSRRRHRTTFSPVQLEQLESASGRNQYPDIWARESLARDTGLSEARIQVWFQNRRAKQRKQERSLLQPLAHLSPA
Chain of MSX2 (Homo sapiens, UniProt P35548 130-214, R199I) (P35548 130-214 R199I): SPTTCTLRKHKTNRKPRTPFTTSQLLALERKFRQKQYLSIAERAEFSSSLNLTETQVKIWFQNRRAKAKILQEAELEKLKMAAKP
Chain of HOXB6 (Homo sapiens, UniProt P17509 132-218) (P17509 132-218): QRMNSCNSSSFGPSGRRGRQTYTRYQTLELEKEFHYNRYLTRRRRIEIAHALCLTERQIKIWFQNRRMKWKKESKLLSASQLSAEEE
Chain of MSX2 (Homo sapiens, UniProt P35548 130-214) (P35548 130-214): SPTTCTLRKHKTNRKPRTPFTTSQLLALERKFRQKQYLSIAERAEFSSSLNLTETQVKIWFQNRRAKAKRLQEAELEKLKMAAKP
Chain of HOXD13 (Homo sapiens, UniProt P35453 263-343) (P35453 263-343): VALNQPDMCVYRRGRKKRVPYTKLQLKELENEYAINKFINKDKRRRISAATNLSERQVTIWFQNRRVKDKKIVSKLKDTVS
Chain of HOXD13 (Homo sapiens, UniProt P35453 263-343, T313R) (P35453 263-343 T313R): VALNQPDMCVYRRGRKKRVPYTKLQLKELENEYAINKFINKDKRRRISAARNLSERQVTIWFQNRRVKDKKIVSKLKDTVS
Chain of PROP1 (Homo sapiens, UniProt O75360 56-141, R99H) (O75360 56-141 R99H): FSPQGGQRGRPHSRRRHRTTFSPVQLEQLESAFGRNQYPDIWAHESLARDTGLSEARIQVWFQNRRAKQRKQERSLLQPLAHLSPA
Chain of PROP1 (Homo sapiens, UniProt O75360 56-141) (O75360 56-141): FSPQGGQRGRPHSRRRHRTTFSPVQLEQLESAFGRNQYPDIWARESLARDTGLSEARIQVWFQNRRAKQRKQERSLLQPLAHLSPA
Chain of HOXB6 (Homo sapiens, UniProt P17509 132-218, K202E) (P17509 132-218 K202E): as the sequence (P17509 132-218) above, with K71E counted along it
Chain of MSX2 (Homo sapiens, UniProt P35548 130-214, F161Y) (P35548 130-214 F161Y): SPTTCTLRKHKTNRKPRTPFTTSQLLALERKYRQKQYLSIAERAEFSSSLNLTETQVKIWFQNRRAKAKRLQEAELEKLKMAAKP

For CACACCGG, the binding signal (HOXA4 [1]) was 9.76 upbm affinity estimate (log intensity, higher = more binding, comparable within an allelic series), the binding signal (HOXA4 [2]) was 9.68 upbm affinity estimate (log intensity, higher = more binding, comparable within an allelic series) and the binding signal (HOXA4 [3]) was 9.76 upbm affinity estimate (log intensity, higher = more binding, comparable within an allelic series). For the same sequence, the binding signal (HOXA4 [4]) was 9.81 upbm affinity estimate (log intensity, higher = more binding, comparable within an allelic series).
For CCCGGTCG, the binding signal (HOXA4 [1]) was 9.67 upbm affinity estimate (log intensity, higher = more binding, comparable within an allelic series), the binding signal (HOXA4 [2]) was 9.77 upbm affinity estimate (log intensity, higher = more binding, comparable within an allelic series) and the binding signal (MSX2 [5]) was 9.45 upbm affinity estimate (log intensity, higher = more binding, comparable within an allelic series). For the same sequence, the binding signal (NKX2-6 [6]) was 9.06 upbm affinity estimate (log intensity, higher = more binding, comparable within an allelic series), the binding signal (HOXA4 [3]) was 9.88 upbm affinity estimate (log intensity, higher = more binding, comparable within an allelic series) and the binding signal (MSX2 [7]) was 9.4 upbm affinity estimate (log intensity, higher = more binding, comparable within an allelic series). The binding signal (NKX2-6 [8]) was 9.02 upbm affinity estimate (log intensity, higher = more binding, comparable within an allelic series), the binding signal (MSX2 [9]) was 9.41 upbm affinity estimate (log intensity, higher = more binding, comparable within an allelic series) and the binding signal (HOXA4 [4]) was 9.76 upbm affinity estimate (log intensity, higher = more binding, comparable within an allelic series).
With ACCCCCCG the binding signal (HOXA4 [1]) was 9.65 upbm affinity estimate (log intensity, higher = more binding, comparable within an allelic series), the binding signal (HOXA4 [2]) was 9.8 upbm affinity estimate (log intensity, higher = more binding, comparable within an allelic series) and the binding signal (ALX3 [10]) was 7.72 upbm affinity estimate (log intensity, higher = more binding, comparable within an allelic series). The binding signal (NKX2-6 [6]) was 9.16 upbm affinity estimate (log intensity, higher = more binding, comparable within an allelic series), the binding signal (HOXA4 [3]) was 9.93 upbm affinity estimate (log intensity, higher = more binding, comparable within an allelic series) and the binding signal (ALX3 [11]) was 7.75 upbm affinity estimate (log intensity, higher = more binding, comparable within an allelic series). The binding signal (ALX3 [12]) was 7.65 upbm affinity estimate (log intensity, higher = more binding, comparable within an allelic series), the binding signal (NKX2-6 [8]) was 9.07 upbm affinity estimate (log intensity, higher = more binding, comparable within an allelic series) and the binding signal (ALX3 [13]) was 7.57 upbm affinity estimate (log intensity, higher = more binding, comparable within an allelic series). The binding signal (HOXA4 [4]) was 9.7 upbm affinity estimate (log intensity, higher = more binding, comparable within an allelic series) and the binding signal (ALX3 [14]) was 7.73 upbm affinity estimate (log intensity, higher = more binding, comparable within an allelic series).
In the case of CCCCCCGA, the binding signal (HOXA4 [1]) is reported as 9.72 upbm affinity estimate (log intensity, higher = more binding, comparable within an allelic series), the binding signal (HOXA4 [2]) is reported as 9.69 upbm affinity estimate (log intensity, higher = more binding, comparable within an allelic series) and the binding signal (ALX3 [10]) is reported as 7.7 upbm affinity estimate (log intensity, higher = more binding, comparable within an allelic series). For the same sequence, the binding signal (HOXA4 [3]) was 9.77 upbm affinity estimate (log intensity, higher = more binding, comparable within an allelic series), the binding signal (ALX3 [11]) was 7.94 upbm affinity estimate (log intensity, higher = more binding, comparable within an allelic series) and the binding signal (ALX3 [12]) was 7.67 upbm affinity estimate (log intensity, higher = more binding, comparable within an allelic series). For the same sequence, the binding signal (ALX3 [13]) was 7.65 upbm affinity estimate (log intensity, higher = more binding, comparable within an allelic series), the binding signal (HOXA4 [4]) was 9.57 upbm affinity estimate (log intensity, higher = more binding, comparable within an allelic series) and the binding signal (ALX3 [14]) was 7.71 upbm affinity estimate (log intensity, higher = more binding, comparable within an allelic series).
With ATCATAAG the binding signal (HOXA4 [1]) was 10.4 upbm affinity estimate (log intensity, higher = more binding, comparable within an allelic series), the binding signal (HOXB6 [15]) was 9.66 upbm affinity estimate (log intensity, higher = more binding, comparable within an allelic series) and the binding signal (HOXA4 [3]) was 11.8 upbm affinity estimate (log intensity, higher = more binding, comparable within an allelic series). The binding signal (HOXB6 [16]) was 10.3 upbm affinity estimate (log intensity, higher = more binding, comparable within an allelic series).
For CCCAGACC, the binding signal (HOXA4 [1]) was 9.9 upbm affinity estimate (log intensity, higher = more binding, comparable within an allelic series), the binding signal (HOXA4 [2]) was 9.76 upbm affinity estimate (log intensity, higher = more binding, comparable within an allelic series) and the binding signal (ALX3 [10]) was 7.81 upbm affinity estimate (log intensity, higher = more binding, comparable within an allelic series). The binding signal (HOXA4 [3]) was 9.51 upbm affinity estimate (log intensity, higher = more binding, comparable within an allelic series), the binding signal (ALX3 [11]) was 7.71 upbm affinity estimate (log intensity, higher = more binding, comparable within an allelic series) and the binding signal (PROP1 [17]) was 6.45 upbm affinity estimate (log intensity, higher = more binding, comparable within an allelic series). The binding signal (PROP1 [18]) was 6.71 upbm affinity estimate (log intensity, higher = more binding, comparable within an allelic series), the binding signal (ALX3 [12]) was 7.78 upbm affinity estimate (log intensity, higher = more binding, comparable within an allelic series) and the binding signal (ALX3 [13]) was 7.7 upbm affinity estimate (log intensity, higher = more binding, comparable within an allelic series). The binding signal (PROP1 [19]) was 6.48 upbm affinity estimate (log intensity, higher = more binding, comparable within an allelic series), the binding signal (HOXA4 [4]) was 9.84 upbm affinity estimate (log intensity, higher = more binding, comparable within an allelic series) and the binding signal (ALX3 [14]) was 7.84 upbm affinity estimate (log intensity, higher = more binding, comparable within an allelic series).
For AGAAGGGG, the binding signal (HOXA4 [1]) was 9.84 upbm affinity estimate (log intensity, higher = more binding, comparable within an allelic series), the binding signal (HOXA4 [2]) was 9.53 upbm affinity estimate (log intensity, higher = more binding, comparable within an allelic series) and the binding signal (HOXD13 [20]) was 9.5 upbm affinity estimate (log intensity, higher = more binding, comparable within an allelic series). For the same sequence, the binding signal (HOXD13 [21]) was 9.51 upbm affinity estimate (log intensity, higher = more binding, comparable within an allelic series), the binding signal (HOXA4 [3]) was 9.57 upbm affinity estimate (log intensity, higher = more binding, comparable within an allelic series) and the binding signal (HOXD13 [22]) was 9.57 upbm affinity estimate (log intensity, higher = more binding, comparable within an allelic series). For the same sequence, the binding signal (HOXA4 [4]) was 9.68 upbm affinity estimate (log intensity, higher = more binding, comparable within an allelic series).
